Experimental data reported in US11472855, “RNA-binding protein” (Panitch Schwarze Belisario & Nadel LLP).

Tests used:
[1] = target: T1, hPUF_MT(R5:A_13R)(R5:A_13Y)2(R6:C_13Y)3; assay: EMSA; 13R about 10 times greater; conditions: label: Alexa680 at 5' and 3'; ssRNA
T1 chain: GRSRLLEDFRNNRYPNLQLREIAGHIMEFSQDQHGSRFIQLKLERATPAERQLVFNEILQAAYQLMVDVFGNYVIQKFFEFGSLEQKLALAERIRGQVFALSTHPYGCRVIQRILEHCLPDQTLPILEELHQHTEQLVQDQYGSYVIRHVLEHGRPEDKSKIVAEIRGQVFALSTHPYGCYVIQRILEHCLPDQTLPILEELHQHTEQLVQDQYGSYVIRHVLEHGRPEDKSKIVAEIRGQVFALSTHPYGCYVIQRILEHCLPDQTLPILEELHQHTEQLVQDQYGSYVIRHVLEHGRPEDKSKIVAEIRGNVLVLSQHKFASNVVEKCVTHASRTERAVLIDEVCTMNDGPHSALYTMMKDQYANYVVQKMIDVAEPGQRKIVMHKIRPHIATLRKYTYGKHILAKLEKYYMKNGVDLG

hPUF_MT(F856A) = hPUF_MT(F856A) (UniProt Q14671 SEQ:1-349, F856A); assay: EMSA; conditions: tags: MBP; label: Alexa680 at 5' and 3'; ssRNA
hPUF_MT(F865A) = hPUF_MT(F865A) (UniProt Q14671 SEQ:1-349, F865A); assay: EMSA; smaller contribution than F856; conditions: tags: MBP; label: Alexa680 at 5' and 3'; ssRNA

| Sequence | binding signal [1] | binding signal (hPUF_MT(F856A)) | binding signal (hPUF_MT(F865A)) |
| --- | --- | --- | --- |
| CCAGAAUUGCACACAUAUUCG | ~0.1 fold of 13R protein | – | – |
| CCAGAAUUGUAUAUAUUCG | – | ~0.1 fold of WT | ~0.1 fold of WT |
